PubChem BioAssay AID1159580 (chemical genetic matrix, 2015)
In all, about 5,500 compounds went through this assay and about 2,000 (36%) were called active. Roughly 18% stayed inconclusive and do not appear here. Cut-off read from the data, not from the text of the source: active = normalized growth mostly below about 0.91 (no sharp cut-off); inconclusive = no clear call, values can overlap the other calls; inactive = mostly above about 0.92. The list shows a part of the results.

Test: chemical genetic growth profiling, strain panel (AID 1159580);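 note: tested at 20 µM; growth read once vehicle control cultures reached saturation at 30 °C; 1 = growth at the plate median or of vehicle wells; lower values mean less growth of the strain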
Details: growth OD

Measured: normalized growth

CC1O[C@@H](Oc2c(-c3ccc(O)c(O)c3)oc3cc(O)cc(O)c3c2=O)[C@H](O)[C@H](O)[C@H]1O (some centres not stated)
inactive: S. cerevisiae deletion strains, locus YJR075W, strain HOC1, stronger effect = lower value 0.996 | S. cerevisiae deletion strains, locus YKL009W, strain mrt4, stronger effect = lower value 1.11 | S. cerevisiae deletion strains, locus YKL068W, stronger effect = lower value 0.972 | S. cerevisiae deletion strains, locus YKL085W, strain MDH1 (second series), stronger effect = lower value 1.03 | S. cerevisiae deletion strains, locus YKL085W, strain MDH1, stronger effect = lower value 1.03 | S. cerevisiae deletion strains, locus YKL160W, strain elf1, stronger effect = lower value 0.994 | S. cerevisiae deletion strains, locus YKL190W, strain CNB1, stronger effect = lower value 0.998 | S. cerevisiae deletion strains, locus YKR001C, strain vps1, stronger effect = lower value 0.989 | S. cerevisiae deletion strains, locus YKR026C, strain gcn3, stronger effect = lower value 0.983 | S. cerevisiae deletion strains, locus YKR091W, strain srl3, stronger effect = lower value 0.993 | S. cerevisiae deletion strains, locus YLL001W, strain dnm1, stronger effect = lower value 0.986 | S. cerevisiae deletion strains, locus YLL026W, stronger effect = lower value 0.996 | S. cerevisiae deletion strains, locus YLL041C, strain sdh2, stronger effect = lower value 0.997 | S. cerevisiae deletion strains, locus YLR027C, strain aat2, stronger effect = lower value 0.98 | S. cerevisiae deletion strains, locus YLR039C, strain RIC1, stronger effect = lower value 0.974 | S. cerevisiae deletion strains, locus YLR058C, strain SHM2, stronger effect = lower value 0.999 | S. cerevisiae deletion strains, locus YLR102C, strain apc9, stronger effect = lower value 0.984 | S. cerevisiae deletion strains, locus YLR113W, strain HOG1, stronger effect = lower value 0.958 | S. cerevisiae deletion strains, locus YLR221C, strain rsa3, stronger effect = lower value 0.989 | S. cerevisiae deletion strains, locus YLR258W, strain gsy2, stronger effect = lower value 1 | S. cerevisiae deletion strains, locus YLR262C, strain YPT6 (second series), stronger effect = lower value 1.01 | S. cerevisiae deletion strains, locus YLR262C, strain YPT6, stronger effect = lower value 0.992 | S. cerevisiae deletion strains, locus YLR268W, strain sec22, stronger effect = lower value 0.948 | S. cerevisiae deletion strains, locus YLR320W, strain mms22, stronger effect = lower value 0.991 | S. cerevisiae deletion strains, locus YLR330W, strain CHS5, stronger effect = lower value 0.99 | S. cerevisiae deletion strains, locus YLR342W, strain FKS1 (second series), stronger effect = lower value 1.04 | S. cerevisiae deletion strains, locus YLR342W, strain FKS1, stronger effect = lower value 0.984 | S. cerevisiae deletion strains, locus YLR357W, strain rsc2, stronger effect = lower value 0.969 | S. cerevisiae deletion strains, locus YLR370C, strain arc18, stronger effect = lower value 0.989 | S. cerevisiae deletion strains, locus YLR371W, strain rom2, stronger effect = lower value 0.992 | S. cerevisiae deletion strains, locus YLR384C, strain iki3, stronger effect = lower value 0.994 | S. cerevisiae deletion strains, locus YLR418C, strain cdc73, stronger effect = lower value 0.993 | S. cerevisiae deletion strains, locus YML016C, strain PPZ1, stronger effect = lower value 1 | S. cerevisiae deletion strains, locus YML032C, strain rad52, stronger effect = lower value 0.99 | S. cerevisiae deletion strains, locus YML120C, strain ndi1, stronger effect = lower value 1 | S. cerevisiae deletion strains, locus YML124C, strain tub3, stronger effect = lower value 0.985 | S. cerevisiae deletion strains, locus YMR058W, strain fet3, stronger effect = lower value 0.99 | S. cerevisiae deletion strains, locus YMR078C, strain ctf18, stronger effect = lower value 0.988 | S. cerevisiae deletion strains, locus YMR125W, strain sto1, stronger effect = lower value 0.981 | S. cerevisiae deletion strains, locus YMR129W, stronger effect = lower value 0.982 | S. cerevisiae deletion strains, locus YMR205C, strain PFK2, stronger effect = lower value 0.986 | S. cerevisiae deletion strains, locus YMR223W, strain ubp8, stronger effect = lower value 1.03 | S. cerevisiae deletion strains, locus YMR231W, strain pep5, stronger effect = lower value 0.974 | S. cerevisiae deletion strains, locus YMR263W, strain SAP30, stronger effect = lower value 0.992 | S. cerevisiae deletion strains, locus YMR307W, strain GAS1, stronger effect = lower value 1.1 | S. cerevisiae deletion strains, locus YNL067W, strain RPL9B, stronger effect = lower value 0.975 | S. cerevisiae deletion strains, locus YNL071W, strain lat1, stronger effect = lower value 0.992 | S. cerevisiae deletion strains, locus YNL128W, strain TEP1, stronger effect = lower value 0.986 | S. cerevisiae deletion strains, locus YNL153C, strain GIM3, stronger effect = lower value 0.991 | S. cerevisiae deletion strains, locus YNL183C, strain NPR1, stronger effect = lower value 0.919 | S. cerevisiae deletion strains, locus YNL209W, strain ssb2, stronger effect = lower value 0.984 | S. cerevisiae deletion strains, locus YNL233W, strain BNI4, stronger effect = lower value 0.985 | S. cerevisiae deletion strains, locus YNL248C, strain rpa49, stronger effect = lower value 0.989 | S. cerevisiae deletion strains, locus YNL250W, strain rad50, stronger effect = lower value 0.983 | S. cerevisiae deletion strains, locus YNL271C, strain bni1, stronger effect = lower value 0.984 | S. cerevisiae deletion strains, locus YNL298W, strain CLA4, stronger effect = lower value 0.991 | S. cerevisiae deletion strains, locus YNL307C, strain MCK1, stronger effect = lower value 0.997 | S. cerevisiae deletion strains, locus YNL322C, strain KRE1 (second series), stronger effect = lower value 0.988 | S. cerevisiae deletion strains, locus YNL322C, strain KRE1, stronger effect = lower value 0.984 | S. cerevisiae deletion strains, locus YNR049C, strain mso1, stronger effect = lower value 0.986 | S. cerevisiae deletion strains, locus YNR052C, strain pop2, stronger effect = lower value 0.98 | S. cerevisiae deletion strains, locus YOL006C, strain TOP1, stronger effect = lower value 0.955 | S. cerevisiae deletion strains, locus YOL012C, strain htz1 0.762 | S. cerevisiae deletion strains, locus YOL147C, strain pex11, stronger effect = lower value 0.997 | S. cerevisiae deletion strains, locus YOR001W, strain rrp6, stronger effect = lower value 0.992 | S. cerevisiae deletion strains, locus YOR061W, strain CKA2, stronger effect = lower value 1 | S. cerevisiae deletion strains, locus YOR069W, strain VPS5, stronger effect = lower value 1 | S. cerevisiae deletion strains, locus YOR070C, strain gyp1, stronger effect = lower value 0.986 | S. cerevisiae deletion strains, locus YOR080W, strain dia2, stronger effect = lower value 0.988 | S. cerevisiae deletion strains, locus YOR083W, strain WHI5, stronger effect = lower value 0.995 | S. cerevisiae deletion strains, locus YOR106W, strain vam3, stronger effect = lower value 1.02 | S. cerevisiae deletion strains, locus YOR136W, strain idh2, stronger effect = lower value 0.986 | S. cerevisiae deletion strains, locus YOR144C, strain elg1, stronger effect = lower value 0.982 | S. cerevisiae deletion strains, locus YOR184W, strain ser1, stronger effect = lower value 1.01 | S. cerevisiae deletion strains, locus YOR231W, strain MKK1, stronger effect = lower value 0.942 | S. cerevisiae deletion strains, locus YOR265W, strain rbl2, stronger effect = lower value 0.992 | S. cerevisiae deletion strains, locus YOR270C, strain vph1, stronger effect = lower value 1.03 | S. cerevisiae deletion strains, locus YOR290C, strain snf2, stronger effect = lower value 0.995 | S. cerevisiae deletion strains, locus YOR316C, strain cot1, stronger effect = lower value 0.983 | S. cerevisiae deletion strains, locus YPL051W, strain arl3, stronger effect = lower value 0.983 | S. cerevisiae deletion strains, locus YPL055C, strain LGE1, stronger effect = lower value 0.974 | S. cerevisiae deletion strains, locus YPL078C, strain atp4, stronger effect = lower value 0.997 | S. cerevisiae deletion strains, locus YPL106C, strain sse1, stronger effect = lower value 0.971 | S. cerevisiae deletion strains, locus YPL240C, strain hsp82, stronger effect = lower value 1 | S. cerevisiae deletion strains, locus YPL241C, strain CIN2, stronger effect = lower value 1 | S. cerevisiae deletion strains, locus YPL256C, strain CLN2, stronger effect = lower value 0.927 | S. cerevisiae deletion strains, locus YPR119W, strain clb2, stronger effect = lower value 0.996 | S. cerevisiae deletion strains, locus YPR141C, strain kar3, stronger effect = lower value 0.975 | S. cerevisiae deletion strains, locus YPR163C, strain tif3, stronger effect = lower value 0.986 | S. cerevisiae deletion strains, locus YPR167C, strain met16, stronger effect = lower value 0.982 | S. cerevisiae deletion strains, strain wtn01, stronger effect = lower value 0.982 | S. cerevisiae strains, strain wild type, stronger effect = lower value 0.997
